Experimental findings from PubChem BioAssay AID686970 (National Center for Advancing Translational Sciences (NCATS), 2013) are described below.

The whole screen tested about 360,000 compounds, of which about 6,000 (1.7%) were called active. Entries that show only a call come without a potency. Roughly 8% stayed inconclusive and do not appear here. Calls follow the shape of the dose curve; as a rule, active = well fitted cell-killing curve with a large enough effect; inconclusive = small, poorly fitted or top-dose-only effect, or effect the other way; inactive = flat fitted curve, though single readings scatter. The sample as a whole holds a higher share of actives than the screen did.
Potency is read from the fitted curve at half-maximal effect.

The nature of the test: qHTS for induction of synthetic lethality in tumor cells producing 2HG: qHTS for the HT-1080-NT fibrosarcoma cell line.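 Also: NT is the 2HG producing partner of a matched IDH1 knockdown line; nearly all actives have a fitted effect of over 55% in size.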 As to conditions: HT-1080-NT fibrosarcoma viability, CellTiter-Glo ATP luminescence, 48 h; series mostly up to 46.1 µM. A digest of the protocol:
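HT-1080-NT; 750 cells/well; 5% FBS RPMI; 48 h compound, 37 degrees C; CellTiter-Glo luminescence; curve fitting and curve-class assignment.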
In general terms: Quantitative high-throughput screening tests each substance at several concentrations.
For the molecule `CC1=C(C(=O)N2CCOCC2)CC(CC(=O)NCCCN(C)C)C(=O)N1Cc1ccc(C(C)(C)C)cc1` (configuration not stated), the Potency result is “inactive”.

Turning to `COCc1[nH]nc2c1C(C1C=CCCC1)C(C#N)=C(N)O2` (configuration not stated), the Potency is 14.1 µM (active).

For `CCC(C(=O)OCC(=O)Nc1c(Cl)cc(Cl)cc1Cl)c1ccccc1` (configuration not stated), the Potency result was “inactive”.

`Clc1ccc(-c2cccc3nccn23)cc1`: the Potency result was “inactive”.

With `Cc1ccc(NC(=O)Cn2sc3ccccc3c2=O)cc1`, the Potency entry is “inactive”.

On to `COc1ccccc1NC(=O)[C@H](COCc1ccccc1)NC(=O)OC(C)(C)C`, for which the Potency entry is “inactive”.

In the case of `CN1C[C@@H](CO)O[C@@H](n2cnc3c(N4CCN(CCO)CC4)ncnc32)C1`, the Potency result was “inactive”.

For `O=C(NCCc1ccc(Cl)cc1)c1cccc(N2CCCC2=O)c1`, the Potency result was “inactive”.

In the case of `CSc1ccccc1NC(=O)COC(=O)CCCOc1ccc(C)cc1`, the Potency result was “inactive”.

Turning to `CCCC(=O)Nc1nc2ccc(NC(=O)c3c(F)c(F)c(OC)c(F)c3F)cc2s1`, the Potency was 1.03 µM (active).

For `C/C(=N\Nc1ccc(Cl)nn1)c1ccccc1O`, the Potency is 0.731 µM (active).

Take `CCCNC(=O)C1(C)CCN1C(=O)Cc1ccc(-c2ccccc2)cc1` (configuration not stated): the Potency result was “inactive”.

Consider `CCn1cc(CN2CCC(C(=O)Nc3cccc(-c4cccc(Cl)c4)c3)CC2)c(C)n1`, for which the Potency was 20.6 µM (active).

With `CC1(c2ccccc2)NC(=O)N(CC(=O)Nc2cc(Cl)ccc2N2CCOCC2)C1=O` (configuration not stated), the Potency entry was “inactive”.

As for `COc1cccc(-c2cc(NC(C)=O)c3ncc(-c4cccc(C(C)=O)c4)n3c2)c1`, the Potency entry is “inactive”.

Regarding `CCOc1cc(-c2cc(-c3ccc(NC(C)=O)cc3)nc(N)c2C#N)ccc1O`, the Potency result was “inactive”.

On to `O=C(Nc1ccc(OC(F)(F)F)cc1)c1ccc2c(c1)no[n+]2[O-]`, for which the Potency was 18.4 µM (active).

Consider `CCOc1cc(/C=N/Nc2cc(C)nc3ccc(C)cc23)ccc1O`, for which the Potency result is “inactive”.

For `COC(=O)C1C(=O)c2c([nH]c(C(=O)OCCSC)c2C)CC1C` (configuration not stated), the Potency entry is “inactive”.

Regarding `CC(C)Oc1cc(F)ccc1-c1cc(C(=O)Nc2ccc(F)cc2)[nH]n1`, the Potency entry was “inactive”.

In the case of `CN(C)CCNC(=O)Nc1cccc(Cl)c1Cl`, the Potency entry was “inactive”.

Consider `COC(=O)c1cc(NC(=O)Cc2ccccc2[N+](=O)[O-])ccc1Cl`, for which the Potency entry was “inactive”.

Turning to `COCCCn1c(=O)/c(=C/c2ccccc2OC(C)C)s/c1=C(\C#N)C(=O)Nc1ccc(C(=O)O)cc1`, the Potency result is “inactive”.

On to `COc1ccccc1CCNS(=O)(=O)c1cn(C)nc1C`, for which the Potency entry is “inactive”.

Regarding `CN1OC[C@@H]2CN(S(=O)(=O)c3cccc(C(F)(F)F)c3)[C@H](c3ccc(-c4cc5ccccc5o4)cc3)C[C@@H]21`, the Potency entry was “inactive”.

As to `O=C(O)CC1=C(Nc2ccccc2)C(=O)N(c2ccccc2)C1c1ccc(Cl)cc1` (configuration not stated), the Potency entry is “inactive”.

Turning to `O=C(CC(CC(=O)c1ccccc1)c1ccco1)c1ccccc1`, the Potency entry is “inactive”.

In the case of `CCCCCCNC(=O)O[C@H]1CN(C(=O)OC(C)C)N(C(=O)OC(C)C)[C@@H]2CN(S(=O)(=O)c3ccc(C)cc3)C[C@]12O`, the Potency was 20.6 µM (active).

For `CC(C)OC(=O)c1ccc(NCc2cc(O)ccc2O)cc1Cl`, the Potency was 20.6 µM (active).

Take `C[C@H](CO)N1C[C@H](C)[C@@H](CN(C)C(=O)C2CCCCC2)OCc2cnnn2CCCC1=O`: the Potency entry was “inactive”.

Take `CCOC(=O)C(NC(C)=O)C(=O)Nc1ccc(OC)cc1` (configuration not stated): the Potency result is “inactive”.

Regarding `COc1ccc(CNC(=O)[C@H](Cc2c[nH]c3ccccc23)NC(C)=O)cc1OC`, the Potency entry is “inactive”.

Regarding `CCN(CC)C(=O)CCC(=O)Nc1ccc(C(=O)OC)cc1`, the Potency entry was “inactive”.

In the case of `CCCCCC(O)c1cccc(OCc2ccc3ccccc3n2)c1` (configuration not stated), the Potency was 14.6 µM (active).

For `CC1=C(C(=O)N2CCOCC2)CC(CC(=O)NCc2cccc3ccccc23)C(=O)N1CCC1=CCCCC1` (configuration not stated), the Potency entry was “inactive”.

With `COCCOC(=O)c1[nH]c2c(c1C)C(=O)CC(c1ccc(OC)cc1)C2` (configuration not stated), the Potency result was “inactive”.

In the case of `Cc1cc(NC(=O)CSc2nnc(-c3ccco3)n2N)no1`, the Potency result was “inactive”.

As to `OC[C@@H]1CN(Cc2cccs2)C[C@H](n2cnc3c(NC4CCCC4)ncnc32)O1`, the Potency result is “inactive”.

On to `Cc1cccc(-c2ncc(CN3CCC(CO)(CCCc4ccccc4)CC3)cn2)c1`, for which the Potency result is “inactive”.

As for `COc1ccc(S(=O)(=O)N2CCC(C(=O)NCc3ccco3)CC2)cc1C`, the Potency result is “inactive”.

As to `COc1ccc(/C=C(\C#N)c2c[nH]c3ccccc23)cc1`, the Potency is 0.411 µM (active).

For the molecule `CCCCNC(=O)OC1CC2CC1[C@H]1CCCCN1C2=O` (some centres not stated), the Potency result is “inactive”.

`COc1ccc(OC)c(NC(=O)C2(C)CCN2C(=O)Cc2ccccc2)c1` (configuration not stated): the Potency entry is “inactive”.

As to `O=S1(=O)CC(N2CCN(CCO)CC2)CN1Cc1cn(Cc2ccc(Cl)cc2)nn1` (configuration not stated), the Potency result is “inactive”.

Turning to `O=C1[C@H]2[C@@H](c3ccc(C(F)(F)F)cc3)N[C@]3(CCCN(Cc4ccc(Cl)cc4)C3=O)[C@H]2C(=O)N1Cc1ccccc1`, the Potency entry was “inactive”.

Regarding `COc1cc(/C=N/NC(=O)c2cc(-c3ccccc3C)nc3ccccc23)cc(OC)c1O`, the Potency entry is “inactive”.

For the molecule `O=C(CCCN1C(=O)C(c2ccccc2)Oc2cccnc21)Nc1ccccc1Br` (configuration not stated), the Potency result was “inactive”.

Turning to `CC1(C)CC(N2CCN(C(c3ccccc3)c3ccccc3)CC2)=CC(=[N+]2CCCCC2)C1`, the Potency is 2.06 µM (active).

Turning to `CCCCN1CC(N2CCN(Cc3cccc(C)c3)CC2)CS1(=O)=O` (configuration not stated), the Potency entry is “inactive”.

`CC(=O)Nc1ccc2nc(NC(=O)CS(=O)(=O)c3ccc(F)cc3)sc2c1`: the Potency result was “inactive”.

As for `CC(C)c1cc(C(=O)NC2CCCCCC2)c2ccccc2n1`, the Potency entry is “inactive”.

Consider `CCCC(=O)Nc1nc2ccc(NC(=O)c3cccnc3)cc2s1`, for which the Potency was 6.31 µM (active).

Turning to `Cc1cc2c3ccccc3[nH]c(=O)n2n1`, the Potency entry was “inactive”.

Take `COc1ccc(Br)c(Cn2c(C)c(C(=O)NCc3cccs3)sc2=O)c1`: the Potency entry was “inactive”.

As for `Cc1ccc(-c2nn(-c3ccccc3)cc2C(=O)NCCCN2CCCC2=O)cc1`, the Potency result was “inactive”.

For `COc1ccc(CNC(=O)C2CC(c3ccc(C(F)(F)F)cc3)=NO2)cc1` (configuration not stated), the Potency entry is “inactive”.

For `CN1CCN(C(=O)c2ccc(-c3cc4nc(NCc5cccnc5)n(C)c(=O)c4s3)cc2)CC1`, the Potency result is “inactive”.

Turning to `C#CCOCCOCCOCCNc1nc(N2CCN(C(=O)CCCCCCCCCCNC(=O)[C@H]([C@@H](C)CC)n3cc(CCCCN=C(N)N)nn3)CC2)nc(N2CCN(C(=O)CCCCCCCCCCNC(=O)[C@H](CO)n3cc(CCCSC)nn3)CC2)n1`, the Potency was 23.1 µM (active).

Consider `COc1cc(OC)cc(C(=O)N[C@H](C(=O)Nc2nc3ccccc3[nH]2)C(C)C)c1`, for which the Potency was 1.16 µM (active).

Regarding `COc1cc(C(=O)OCCCN2CCOCC2)cc(OC)c1OC`, the Potency result was “inactive”.

Turning to `Cc1ccc(-c2nc3c(C)cc(Br)cn3c2Cc2ccccc2)cc1`, the Potency result is “inactive”.

In the case of `COc1ccc(C2OC(CCc3ccccc3)Cc3[nH]c(=S)[nH]c(=O)c32)cc1` (configuration not stated), the Potency result was “inactive”.
